Assay outcomes: PubChem, several laboratories
Rows were chosen to be rich in hits. Some 2% of all compounds tested hit in one or more screens of this group.
Mcl1-Bid inh = Mcl-1/Bid binding inhibitors, primary screen, biochemical, TR-FRET, 1536-well; TR-FRET Mcl-1/Bid-Dy647 peptide binding; inhibition, % at 21.7 µM; 220,000 tested, 0.97% active;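 active means compounds that cut the binding signal by more than half at the single screening dose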;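 further: His-tagged Mcl-1 with europium anti-His antibody binding Bid BH3 peptide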
Target sequence (Q07820 whole entry, looked up): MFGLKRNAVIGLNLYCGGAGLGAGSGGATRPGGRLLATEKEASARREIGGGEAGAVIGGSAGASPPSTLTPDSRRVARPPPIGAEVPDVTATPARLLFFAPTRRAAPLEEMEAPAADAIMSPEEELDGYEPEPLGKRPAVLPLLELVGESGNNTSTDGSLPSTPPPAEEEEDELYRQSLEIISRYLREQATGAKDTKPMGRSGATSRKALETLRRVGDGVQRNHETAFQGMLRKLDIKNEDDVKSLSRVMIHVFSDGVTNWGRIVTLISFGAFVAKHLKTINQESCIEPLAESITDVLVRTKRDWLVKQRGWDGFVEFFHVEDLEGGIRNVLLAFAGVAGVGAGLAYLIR
Bim-Mcl-1 = inhibitors of Bim peptide binding to Mcl-1, primary screen, biochemical, bead-based flow cytometry, multiplex; Induced myeloid leukemia cell differentiation protein Mcl-1 (Homo sapiens), Q07820; Bim peptide-Mcl-1 binding; inhibition, % at 10 µM; 190,000 tested, 0.1% active; AID 1009, 2008; in the data active means inhibition above about 40%
Mcl1-Noxa inh = Mcl-1/Noxa binding inhibitors, primary screen, biochemical, TR-FRET, 1536-well; Induced myeloid leukemia cell differentiation protein Mcl-1 (Homo sapiens), Q07820; TR-FRET Mcl-1/Noxa peptide binding, 2 h; inhibition, % at 21.7 µM; 220,000 tested, 1.5% active; AID 1022, 2008;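 active means compounds that cut the protein-peptide binding signal by more than 50% relative to plate controls in a single-dose test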;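 further: His-tagged Mcl-1 with rhodamine Noxa BH3 peptide and terbium anti-His antibody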
MCL1-BIM inh = inhibitors of MCL1 binding to BIM-BH3, primary screen, biochemical, fluorescence polarization | GST-MCL1 / FITC-Bim-BH3 fluorescence polarization | AID 2057, 2009 | Induced myeloid leukemia cell differentiation protein Mcl-1 (Homo sapiens), Q07820 | 320,000 tested, 0.68% active | inhibition, % at 10.9 µM;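 active means inhibition above the mean inhibition of all tested compounds plus 3 SD, set per campaign, cut at about 40% in these data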;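 further: higher means more loss of mP so more displacement of Bim peptide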
Hits are given with their value.

For Cc1cccc(Cn2c(N3CCN(C)CC3)nc3c2c(=O)[nH]c(=O)n3C)c1 the results were MCL1-BIM inh inactive.
Screening COc1ccccc1OCCOc1ccc(/C=C2/C(=N)N3OC(C)=CC3=NC2=O)cc1OC returned Mcl1-Bid inh 84, Bim-Mcl-1 inactive, Mcl1-Noxa inh inactive and MCL1-BIM inh inactive.
Cc1cc(O)c2c(c1)C(=O)c1cc(O)cc(O)c1C2=O was read as MCL1-BIM inh inactive.
For COc1ccc(NC(=O)c2cccc(S(=O)(=O)N3CCCCCC3)c2)cc1 the results were MCL1-BIM inh inactive.
For CC(=O)Nc1cccc(NC(=O)Nc2ccc(C(C)=O)cc2)c1 the results were Mcl1-Bid inh 94.5, Bim-Mcl-1 inactive, Mcl1-Noxa inh inactive and MCL1-BIM inh inactive.
Screening CCO/C(=C/c1sc2ccc(OC)cc2[n+]1CCCS(=O)(=O)[O-])CC returned Mcl1-Bid inh inactive, Bim-Mcl-1 inactive, Mcl1-Noxa inh inactive and MCL1-BIM inh inactive.
`OCCCc1nc2n(n1)C(c1ccccc1)C=C(c1ccccc1)N2` (stereo unspecified) gave Mcl1-Bid inh inactive, Bim-Mcl-1 inactive, Mcl1-Noxa inh inactive and MCL1-BIM inh inactive.
`COc1ccc(-c2cc(-c3ccco3)[nH]c(=O)c2C#N)cc1OC` gave Mcl1-Bid inh inactive, Mcl1-Noxa inh inactive and MCL1-BIM inh 46.3.
CC(C)(C)OC(=O)NC(Cc1ccccc1)C(=O)O (stereo unspecified) was read as Mcl1-Bid inh 60, Mcl1-Noxa inh inactive and MCL1-BIM inh inactive.
For CC(=O)c1ccc(NC(=O)Nc2ccncc2)cc1 the results were Mcl1-Bid inh inactive, Bim-Mcl-1 inactive, Mcl1-Noxa inh inactive and MCL1-BIM inh inactive.
O=C(O)c1ccc(N/N=C/C2=C(N3CCOCC3)C(=C\c3ccccc3)/CC2)cc1 was read as Mcl1-Bid inh inactive, Mcl1-Noxa inh 75 and MCL1-BIM inh inactive.
COc1cc(/C=C/C(=O)O)cc(S(=O)(=O)Nc2cccc(SC)c2)c1OC was read as Mcl1-Bid inh inactive, Bim-Mcl-1 inactive, Mcl1-Noxa inh inactive and MCL1-BIM inh inactive.
COc1ccc(C(C)=O)cc1COC(=O)c1ccc(OCc2c(C)noc2C)cc1 was read as Mcl1-Bid inh 52.2, Bim-Mcl-1 inactive, Mcl1-Noxa inh inactive and MCL1-BIM inh inactive.
Screening COc1ccccc1-n1c(SCc2cc(=O)oc3cc(O)ccc23)nc2ccccc2c1=O returned Mcl1-Bid inh inactive, Bim-Mcl-1 inactive, Mcl1-Noxa inh 67 and MCL1-BIM inh inactive.
Screening C[C@H](NC(=O)[C@@H]1Cc2ccccc2CN1C(=O)OC(C)(C)C)C(=O)NCc1ccco1 returned MCL1-BIM inh inactive.
Cc1ccc(N(C(=O)C(F)(F)F)C(C(=O)NC2CCCCC2)c2cccs2)cc1C (stereo unspecified) was read as Mcl1-Bid inh 66.1, Bim-Mcl-1 inactive, Mcl1-Noxa inh inactive and MCL1-BIM inh inactive.
`COc1cccc2[nH]c3c(N4CCc5ccccc5C4)ncnc3c12` gave Mcl1-Bid inh inactive, Mcl1-Noxa inh 62 and MCL1-BIM inh inactive.
`CSc1cccc(NC(=S)N(CCC(C)C)C(C)c2ccncc2)c1` (stereo unspecified) gave Mcl1-Bid inh inactive, Mcl1-Noxa inh inactive and MCL1-BIM inh inactive.
For Cn1c(=O)n(C)c2cc(NC(=O)c3ccc(F)cc3)ccc21 the results were MCL1-BIM inh inactive.
O=C(O)c1ccc(NC2=C(Cl)C(=O)c3ccccc3C2=O)cc1 was read as Mcl1-Bid inh inactive, Mcl1-Noxa inh 53.0 and MCL1-BIM inh inactive.
O=[N+]([O-])c1cc(-c2ccc(C(=S)N3CCOCC3)o2)ccc1Cl was read as Mcl1-Bid inh inactive, Bim-Mcl-1 inactive, Mcl1-Noxa inh inactive and MCL1-BIM inh 43.
O=C1c2cccc3c(N4CCCCC4)ccc(c23)C(=O)N1c1cccc(O)c1 was read as Mcl1-Bid inh inactive, Bim-Mcl-1 inactive, Mcl1-Noxa inh inactive and MCL1-BIM inh inactive.
`COc1cc(O)c2c(c1)OC(C)(C)CC2=O` gave Mcl1-Bid inh inactive, Bim-Mcl-1 inactive, Mcl1-Noxa inh inactive and MCL1-BIM inh inactive.
COc1ccc(C)cc1N(C(=O)c1ccc(F)cc1)c1nc2ccccc2s1 was read as Mcl1-Bid inh 58.9, Bim-Mcl-1 inactive, Mcl1-Noxa inh inactive and MCL1-BIM inh inactive.
For COCc1nnc(NC(=O)CS(=O)(=O)c2ccc(C)cc2)s1 the results were MCL1-BIM inh inactive.
For CCN(CCO)c1nc(N2CCCCC2)c2cnn(C)c2n1 the results were MCL1-BIM inh inactive.
Screening O=C1C(=Cc2cccn2-c2ccccc2)C(=O)c2ccccc21 returned Mcl1-Bid inh 72.7, Bim-Mcl-1 inactive, Mcl1-Noxa inh 102.0 and MCL1-BIM inh 42.2.
Screening COc1ccc(S(=O)(=O)NNC(=O)Nc2ccc(F)cc2)cc1 returned MCL1-BIM inh inactive.
For CCc1nnc(SC(C)C(=O)Nc2nccs2)n1C (stereo unspecified) the results were MCL1-BIM inh inactive.
For Cc1ccc(C2C(C(=O)c3cc4ccccc4o3)=C(O)C(=O)N2CCN2CCOCC2)cc1 (stereo unspecified) the results were MCL1-BIM inh inactive.
For Cc1cc(=O)c2cc3nc(-c4cccnc4)oc3c(Br)c2o1 the results were Mcl1-Bid inh inactive, Mcl1-Noxa inh 54 and MCL1-BIM inh inactive.
Screening O=C(NC(=S)NCCC1=CCCCC1)c1ccccc1Br returned Mcl1-Bid inh inactive, Bim-Mcl-1 inactive, Mcl1-Noxa inh 68 and MCL1-BIM inh inactive.
O=C(NC1CCCCC1)C(c1ccc2ncccc2c1)N(Cc1ccccc1)C(=O)c1ccc2c(c1)OCCO2 (stereo unspecified) was read as Mcl1-Bid inh 85.9, Bim-Mcl-1 inactive, Mcl1-Noxa inh 61.4 and MCL1-BIM inh inactive.
`CCc1nc2ccccc2c(=O)n1/N=C/c1ccc(Cl)cc1` gave MCL1-BIM inh inactive.
For C=CCOC(=O)/C=C/C(=O)NC(N)=O the results were Mcl1-Bid inh 75, Mcl1-Noxa inh inactive and MCL1-BIM inh inactive.
COc1ccc2[nH]c(=O)c(CNc3cccc(C)c3)cc2c1 was read as Mcl1-Bid inh inactive, Bim-Mcl-1 inactive, Mcl1-Noxa inh 50.9 and MCL1-BIM inh inactive.
